Data: PubChem BioAssay (NCATS)
Results filed as inconclusive are left out. The source made the active and inactive calls. Calls follow the shape of the dose curve; as a rule, active = well fitted inhibition curve with a large enough effect; inconclusive = small, poorly fitted or top-dose-only effect; inactive = flat fitted curve, though single readings scatter.

Experiment: P-glycoprotein substrates identified in KB-8-5-11 adenocarcinoma cell line, qHTS therapeutic library screen (AID 1346987); also: nearly all actives have a fitted effect of over 65% in size
Conditions: KB-8-5-11 (P-gp overexpressing) viability, CellTiter-Glo, 72 h; series mostly up to 44.5 µM; activity change, negative = cytotoxicity: at the top concentration
Outline: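 P-gp-mediated resistance screen: KB-8-5-11 cells treated 72 h with compounds in dose-response. CellTiter-Glo viability.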
% is scaled to controls: 0 for no effect and ±100 for the full control effect; potency is read from the fitted curve at half-maximal effect.

Structure (SMILES)	Potency	outcome	activity change, negative = cytotoxicity
Cc1cc(C)cc(C(=O)NOCCCCCC(=O)NO)c1	1.3 µM (active)		
COc1cc(C)c(C(=O)O[C@H]2[C@@H](OC(C)=O)[C@H](n3ccc(=O)[nH]c3=O)O[C@@H]2CO)c(OC)c1		inactive [at 17.3 µM]	
C[C@]1(CO)CCC[C@]2(C)C3=C(CCC12)COC3 (some centres undefined)		inactive	
CC(C)(C)c1ccc(S(=O)(=O)NCc2ccc(C(=O)Nc3cccnc3)cc2)cc1	1.16 µM (active)		
COc1cc2oc(-c3ccc(O)cc3O)cc2c(OC)c1CC=C(C)C			-2.62% (inactive)
COC1C(CO)OC(n2cnc3c(=O)[nH]cnc32)C1O (centres undefined)			-6.65% (inactive)
COc1cc2ncnc(Nc3ccc(F)c(Cl)c3)c2cc1NC(=O)/C=C/CN1CCCCC1	10.3 µM (active)		
CC(C)=CCC[C@](C)(O[C@@H]1O[C@H](CO[C@@H]2O[C@H](CO)[C@@H](O)[C@H](O)[C@H]2O)[C@@H](O)[C@H](O)[C@H]1O)C1CC[C@]2(C)[C@@H]1[C@H](O)CC1[C@@]3(C)CC[C@H](O[C@@H]4O[C@H](CO)[C@@H](O)[C@H](O)[C@H]4O[C@@H]4O[C@H](CO)[C@@H](O)[C@H](O)[C@H]4O)C(C)(C)[C@@H]3CC[C@]12C (some centres undefined)			-1.53% [at 9.29 µM] (inactive)
CN(C)CC1CCOC1(c1ccccc1)c1ccccc1 (centres undefined)			-11.1% [at 17.3 µM] (inactive)
C[C@@H]1C[C@@H]2O[C@H]2/C=C\C=C\C(=O)Cc2c(Cl)c(O)cc(O)c2C(=O)O1	1.01 µM (active)		
CC(C)c1cc2c(c(O)c1O)[C@@]13CCCC(C)(C)[C@@H]1[C@H](OC3=O)C2=O			-14.1% (inactive)
C=C1CCC2C(C)(C)CCC[C@]2(C)[C@H]1C/C=C(\CO)C(=O)C(=O)O (some centres undefined)			-9.08% (inactive)
CC(C)CCC[C@@H](C)[C@H]1CC[C@H]2[C@@H]3CC(=O)[C@H]4C[C@@H](O)CC[C@]4(C)[C@H]3CC[C@]12C			-15.6% (inactive)
CC1CCCCN1S(=O)(=O)c1ccc(N2CCCC2=O)cc1 (centres undefined)			-10.6% (inactive)
COc1ncc2cc(C(=O)Nc3cc(C(=O)NCc4cccc(Cl)c4)ccc3Cl)c(=O)[nH]c2n1	5.8 µM (active)		
Nc1nc2c(c(N3CCNCC3)n1)CCC1=C2[C@@H]2CCCC[C@@H]2O1			-27.4% (inactive)
NC(=O)c1cccc(-c2cc(OC(=O)NC3CCCCC3)ccc2O)c1			-7.82% (inactive)
C=CC1(C)C=C2C(=O)OC(=O)C3=C(CCCC3(C)C)C2(O)CC1 (centres undefined)		inactive	
CC(=O)OC12COC1CC(O)C1(C)C(=O)C(O)C3=C(C)C(OC(=O)C(O)C(NC(=O)OC(C)(C)C)c4ccccc4)CC(O)(C(OC(=O)c4ccccc4)C21)C3(C)C (centres undefined)	0.164 µM (active)		
C[C@@H]1O[C@@H](O[C@H]2[C@H](OC(=O)[C@]34CCC(C)(C)C[C@H]3C3=CCC5[C@@]6(C)C[C@H](O)[C@H](O[C@@H]7O[C@H](CO)[C@@H](O)[C@H](O)[C@H]7O)[C@@](C)(CO)C6[C@H](O)C[C@@]5(C)[C@]3(C)CC4)OC[C@H](O)[C@@H]2O)[C@H](O)[C@H](O)[C@H]1O[C@@H]1OC[C@@H](O)[C@H](O[C@@H]2OC[C@](O)(CO)[C@H]2O)[C@H]1O (some centres undefined)			6.69% [at 9.29 µM] (inactive)

Structure (SMILES)	Potency	outcome	activity change, negative = cytotoxicity
COc1cc(/C=C/C(=O)OC[C@H]2O[C@@](CO)(O[C@H]3O[C@H](CO)[C@@H](O)[C@H](O)[C@H]3O)[C@@H](OC(=O)/C=C/c3ccc(O)c(OC)c3)[C@@H]2O)ccc1O			-7.23% [at 17.3 µM] (inactive)
C=C1C(=O)O[C@@H]2/C=C(\C)C(=O)/C=C/[C@](C)(O)C[C@@H](OC(=O)C(C)C)[C@@H]12	4.53 µM (active)		
C[C@H](C(=O)NC1CCCC1)N(C(=O)Cn1nnc(-c2ccc3c(c2)OCO3)n1)C1CCCCC1			-20.8% (inactive)
COc1ccc2c(OC)c3ccoc3nc2c1OC			-20.1% (inactive)
C=C1C[C@]23C[C@H]1CC[C@H]2[C@]1(C)CCC[C@@](C)(C(=O)O)[C@H]1[C@@H]3C(=O)O		inactive	
C[C@@H]1O[C@@H](O[C@H]2[C@H](O)[C@@H](O)[C@H](OC3CCC4(C)C5CCC(C)(C(CO)OC6OC(CO)C(O)C(O)C6O)CC5=CCC4C3(C)C)O[C@@H]2CO)[C@H](O)[C@H](O)[C@H]1O (some centres undefined)		inactive [at 17.3 µM]	
C=C(C(=O)O)[C@@H]1CC[C@@]2(C)CC[C@H](O)[C@@]2(C(C)=O)C1		inactive	
C[C@@]1(O)[C@H](O)[C@@H](CO)O[C@H]1n1ccc(N)nc1=O			6.21% (inactive)
CC(=O)N1CCN(Cc2ccc([C@H](C)Nc3nccc(N4C(=O)OC[C@@H]4C(C)C)n3)cc2)CC1			-16.4% (inactive)
COc1ccc(-c2cnc3ccc(NCc4ccc(S(N)(=O)=O)cc4)nn23)cc1OC			-0.969% (inactive)
CCc1cnn2c(NCc3ccc[n+]([O-])c3)cc(N3CCCCC3CCO)nc12 (centres undefined)	0.206 µM (active)		
C/C=C/c1ccc2oc(-c3ccc(O)c(OC)c3)c(C)c2c1			-9.73% (inactive)
C/C=C/c1ccc2c(c1)[C@@H](C)[C@H](c1ccc(O)cc1)O2			5.01% (inactive)
C=CC(C)(O)CC/C=C(\C)C(=O)OC1C(O)C(CO)OC(OC(=O)C23CCC(C)(C)CC2C2=CCC4C5(C)CCC(OC6OC(COC7OCC(OC(C)=O)C(O)C7OC7OC(COC(C)=O)C(O)C(O)C7O)C(O)C(O)C6O)C(C)(C)C5CCC4(C)C2(C)C(O)C3O)C1OC1OCC(OC2OCC(O)C(OC3OCC(O)C(O)C3O)C2O)C(O)C1O (centres undefined)			9.63% [at 5.11 µM] (inactive)
O=C1CSc2ccccc2N1Cc1cccc(C(F)(F)F)c1			-24.9% (inactive)
Cc1csc(NC(=O)c2ccc(COc3cccc(Cl)c3)o2)n1			-23% (inactive)
O=C(CC(c1ccccc1)c1ccccc1)N1CCN(C(c2ccccc2)c2ccccc2)CC1	16.4 µM (active)		
COC(=O)c1c(C)cc(OC(=O)c2c(C)cc(OC)cc2OC)cc1O[C@@H]1O[C@H](CO)[C@@H](O)[C@H](O)[C@H]1O			5.65% [at 17.3 µM] (inactive)
CC(c1ncncc1F)C(O)(Cn1cncn1)c1ccc(F)cc1F (centres undefined)		inactive	
